A selection: hits, their analogues and other compounds. The true share with any hit is near 9.4%.
Pf growth 48h: inhibits P. falciparum growth in the first generation, 48 h; hit rate 5.9% among 310,000; Potency, µM (highest dose often 28.7 µM), inactives show at the highest dose activity change, negative = inhibition, usual class: inhibitors; AID 504832; P. falciparum luciferase growth in erythrocytes, 48 h; note: % is set by controls: 0 for no effect and ±100 for the full control effect
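First compound was added to culture medium, then infected red cells at 0.1% parasitemia and 2% hematocrit (final). After incubation at 37 C under 5% CO2, luciferase detection reagent was dispensed and light output recorded.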
Pf growth 96h: inhibits malaria parasite growth, 96 h. AID 504834. hit rate 6.9% among 320,000. P. falciparum luciferase reporter growth, 96 h. Potency, µM (series often up to 28.7 µM), for the others: top-dose activity change, negative = inhibition, usual class: inhibitors; note: % is set by controls: 0 for no effect and ±100 for the full control effect
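Two-generation exposure (96 h) targets delayed-death phenotype. Reporter parasites carrying integrated firefly luciferase, in red cells at 2% hematocrit and 0.05% parasitemia final, kept at 37 C, 5% CO2; luminescence loss indicates inhibition.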
SARS PLpro yeast: inhibitors of SARS-CoV papain-like protease in yeast; S. cerevisiae expressing SARS-CoV PLpro, growth rescue; AID 485353; Potency, µM (series often up to 32.9 µM), inactives show at the top dose activity, positive = growth rescue, actives largely listed as activators; hit rate 0.19% among 330,000; calls by dose curve; note: 0% is about no effect; nearly all actives have a fitted effect of over 55% in size
AMA1-RON2 inh: AMA1-RON2 (P. falciparum) interaction inhibition | Potency, µM (doses to about 58.2 µM), for inactives: at the top dose activity change, negative = inhibition, most hits filed as inhibitors | AlphaScreen AMA1-biotinylated RON2 peptide binding | hit rate 0.2% among 360,000 | AID 720542;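 note: 0% = vehicle wells and -100% = peptide control; nearly all actives have a fitted effect of over 45% in size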
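AMA1 (3D7) with his tag at 25 nM final met compounds first, then biotinylated RON2 peptide at 25 nM; detection used donor plus acceptor beads, 10 µg/mL apiece, read by AlphaScreen after 30 min at room temperature.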
Starred values were filed as active, the others as inactive; ? = inconclusive; . = no result shown. Unless noted, calls come from the whole dose curve; as a rule, active = well fitted curve in the direction sought with a large enough effect; inconclusive = small, poorly fitted or top-dose-only effect, or another doubt; inactive = no such curve, though single readings can be large; an effect the other way counts as inactive or inconclusive. Potency is the fitted concentration of half-maximal effect.

SMILES	Pf growth 48h	Pf growth 96h	SARS PLpro yeast	AMA1-RON2 inh
CC1(C)SC2c3ccccc3C(=O)N2C1C(=O)O (stereo not drawn)	.	.	.	7%
CC(OC(=O)C1CC1C)C(=O)Nc1ncc(Cl)cc1Cl (stereo not drawn)	3%	17%	2%	-6%
CC(C)(C)[C@@H]1C=C(C(N)=O)O[C@H](OCc2ccc(CO)cc2)C1	40%	-12%	0%	-1%
COc1ccccc1N1CCN(CC(O)COc2ccc(C)cc2C)CC1 (stereo not drawn)	-13%	45%	-1%	-13%
CCOC(=O)c1c(NC(=O)COc2ccccc2OCC)sc2c1CC(C)(C)NC2(C)C	?	12µM*	1%	-7%
Cc1ccc2c(c1)nnn2C1CCN(S(=O)(=O)c2cccc(S(=O)(=O)N(C)C)c2)CC1	10µM*	?	0%	32%
CC(NC(=O)C1CCCN(S(=O)(=O)c2cccc3nonc23)C1)c1ccccc1 (stereo not drawn)	.	?	4%	-12%
Cc1ccc(-n2nc3c(c2NC(=O)c2c(-c4ccccc4Cl)noc2C)CSC3)cc1	13µM*	20%	1%	-8%
Cc1ccc2c(c1)N(S(=O)(=O)c1ccc(CN3C(=O)c4cccnc4C3=O)cc1)CCO2	23%	?	1%	0%
S=C(NCCc1ccccn1)Nc1ccccc1Cl	17%	-20%	0%	87%
COc1ccc(CNC(=O)C/C(C)=N/NC(=O)C(c2ccccc2)c2ccccc2)cc1	-26%	-14%	-2%	53%
CC(C)(C)n1nc2c(c1NC(=O)COc1ccc(Cl)cc1)CSC2	?	4.7µM*	6%	-5%
Cn1nnnc1NC(=O)c1ccccc1Cl	2%	53%	2%	-6%
CC(=O)Nc1ccc(NC(=O)c2ccc(C)c(S(=O)(=O)Nc3cccc(C)c3)c2)cc1	12µM*	44%	1%	-1%
CC(C)CN(CCNC(=O)c1cn(C)c2ccc(S(=O)(=O)N3CCCC3)cc2c1=O)CC(C)C	-2%	9.3µM*	-4%	-3%
C[C@@H]1CC[C@H]2[C@@H](C)C(=O)O[C@@H]3O[C@@]4(C)CC[C@@H]1[C@]32OO4	0.0033µM*	0.0033µM*	-14%	3%
CCC(=NCc1cc(OC)cc(OC)c1)c1c(O)n(C2CCCCC2)c(=O)[nH]c1=O	?	0.83µM*	-1%	-20%
CN1CCN(C(=O)C2CCCN(c3ncnc4c3nc3n4CCCCC3)C2)CC1 (stereo not drawn)	?	1%	3%	-9%
NNC(=O)c1ccc2nc(-c3ccc(Br)cc3)cn2c1	?	-65%	-14%	57%
CN(Cc1ccc2nonc2c1)Cc1nc(Cc2cccc(F)c2)no1	?	13µM*	1%	31%
S=C(Nc1ccc(Cl)cc1)NC1CC2CCCC(C1)N2C1CCCC1 (stereo not drawn)	10µM*	12µM*	3%	14%
Cc1cc(N/N=C/c2ccccc2[N+](=O)[O-])nc(-n2nc(C)cc2C)n1	0.93µM*	0.66µM*	-3%	49%
Cc1ccc(O)c(NC2=C(Cl)C(=O)N(Cc3ccccc3)C2=O)c1	12µM*	?	-2%	22%
Cc1ccccc1-c1nc(S(=O)(=O)c2ccc(Br)cc2)c(NCc2cccnc2)o1	13µM*	.	2%	-7%
COc1ccc(Cn2c(=O)[nH]c3cc(C(=O)N4CCN(c5ccccc5OC)CC4)ccc3c2=O)cc1	3.3µM*	8%	-11%	1%
Cc1[nH]nc2c1C(CCc1ccccc1)C(C#N)=C(N)O2 (stereo not drawn)	-2%	-13%	0%	2%
C[C@@H]1CN([C@H](C)CO)C(=O)CCCn2nncc2CO[C@@H]1CN(C)C(=O)Cc1ccccc1	.	.	.	6%
Cc1cc(C)c(/C([O-])=C(/C(=S)Nc2ccc(SC(F)F)cc2)[n+]2ccccc2)cc1C	12µM*	?	1%	0%
COc1cc([N+](=O)[O-])c(OC)cc1SCc1n[nH]c(=S)n1-c1ccc(F)cc1	-27%	1.7µM*	1%	10%
CC(C)OC12Oc3ccccc3C=C1N1CCC2CC1 (stereo not drawn)	-4%	?	-24%	1%

From PubChem BioAssay
